# From the supplement of paper PMC6555819
# Assays:
# Assay in all cases: PBM binding z-score (relative to random genomic background probes); higher = stronger binding; sequences stand for … in GC…GCGATTGACAGCGTAGAATGAAGG
# [1] = test system: PPARg:RXRa DBDmut IVT, anti-RXR (DBD mutation: RXRa K156A/R161A, NR concentration 270 nM, RXRa partner concentration 90 nM)
# Summary of the method: (§1)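 Random background probes are the reference for binding z-scores. These scores derive from regression-normalized fluorescence on custom Agilent 4×180K protein-binding microarrays incubated 1 h with ligand-free nuclear receptor dimers. Binding was detected with antibodies against each partner (one per run).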
# [2] = test system: PPARg:RXRa IVT, anti-PPARg (NR concentration 270 nM, RXRa partner concentration 90 nM)
# Summary of the method: as §1
# [3] = test system: PPARg DBDmut:RXRa IVT, anti-PPARg (DBD mutation: PPARg1 K132A/R137A, NR concentration 270 nM, RXRa partner concentration 90 nM)
# Summary of the method: as §1
# [4] = test system: PPARg DBDmut IVT, anti-PPARg (DBD mutation: PPARg1 K132A/R137A, NR concentration 270 nM)
# Summary of the method: as §1
# [5] = test system: PPARg homodimer (NR concentration 180 nM)
# Summary of the method: as §1
# [6] = test system: PXR:RXRa (NR concentration 270 nM, RXRa partner concentration 90 nM)
# Summary of the method: as §1
# [7] = test system: PXR homodimer (NR concentration 270 nM)
# Summary of the method: as §1
# [8] = test system: RARa:RXR (NR concentration 270 nM, RXRa partner concentration 90 nM)
# Summary of the method: as §1
# [9] = test system: RARa homodimer (NR concentration 270 nM)
# Summary of the method: as §1
# [10] = test system: RARb:RXRa (NR concentration 270 nM, RXRa partner concentration 90 nM)
# Summary of the method: as §1
# [11] = test system: RARb homodimer (NR concentration 270 nM)
# Summary of the method: as §1
# [12] = test system: RARg:RXRa (NR concentration 270 nM, RXRa partner concentration 90 nM)
# Summary of the method: as §1
# [13] = test system: RARg homodimer (NR concentration 270 nM)
# Summary of the method: as §1
# [14] = test system: RXRa DBDmut IVT, anti-RXR (DBD mutation: RXRa K156A/R161A, NR concentration 90 nM)
# Summary of the method: as §1
# [15] = test system: RXRa homodimer (NR concentration 180 nM)
# Summary of the method: as §1
# [16] = test system: THRa:RXRa (NR concentration 90 nM, RXRa partner concentration 90 nM)
# Summary of the method: as §1
# [17] = test system: THRa homodimer (NR concentration 90 nM)
# Summary of the method: as §1
# [18] = test system: VDR homodimer (NR concentration 270 nM)
# Summary of the method: as §1
Sequence,PBM binding z-score [1],PBM binding z-score [2],PBM binding z-score [3],PBM binding z-score [4],PBM binding z-score [5],PBM binding z-score [6],PBM binding z-score [7],PBM binding z-score [8],PBM binding z-score [9],PBM binding z-score [10],PBM binding z-score [11],PBM binding z-score [12],PBM binding z-score [13],PBM binding z-score [14],PBM binding z-score [15],PBM binding z-score [16],PBM binding z-score [17],PBM binding z-score [18]
CAATCTAGGTCAAAGGTCAAAGTCGAGCCAACCA,8.91,9.32,3.79,6.44,3.41,6.92,1.82,8.3,1.8,5.89,5.31,8.93,7.21,2.92,10.3,4.99,2.3,2.73
ACTAGTTGGTCAGCTGAGGTCACACAAAATTCGG,1.6,2.89,0.792,0.409,3.4,5.63,2.18,4.78,1.17,3.87,4.3,4.32,4.78,1.52,4.23,5.01,5.35,3.83
AGAATGAGGTTACCAAAGATCAGTGAAACGCTTG,4.06,3.2,1.32,0.399,0.652,1.56,0.0456,1.9,0.395,2.06,0.66,2.09,1.51,1.14,2.67,2.65,0.639,0.206
CATACTAGGTCAAAGGTCAAAGTCGAGCCAACCA,7.72,8.62,2.89,3.65,3.93,6.81,1.91,8.63,1.65,5.97,5.51,8.9,7.33,3.12,9.95,4.98,2.11,3.51
CCTTACGGTTCACTGACAGGTTATAGCATTTGGA,0.62,0.00685,0.829,0.643,1.64,2.14,0.911,2.41,1.71,1.16,1.26,3.49,0.922,3.31,2.05,1.53,0.708,2.95
ATATGTAGGTCATCGGGTCATTCAGTTTGCGCAT,8.44,8.83,6.46,6.66,5.23,5.5,8.57,6.32,2.05,4.65,4.63,6.21,5.6,2.92,6.72,4.16,3,5.1
CCTTACAGGTCACGAGGTTATAGCACGACGAGCG,5.46,6.09,1.32,1.39,3.54,4.58,0.719,5.38,1.27,5.31,4.51,6.3,6.12,2.77,6.64,3.98,1.85,2.48
ACTAGTTGGTCAGCTGAGGTCACACTCAATTCGG,1.55,2.58,0.716,-0.0108,1.84,5.39,1.85,4.51,0.596,3.54,4.47,3.93,4.09,1.5,3.92,5.01,4.85,3.27
TCTAGTTGGTCAAAGGTCAAACACTCGAAATGCG,3.57,6.13,0.582,1.1,5.11,6.28,2.64,7.64,2.96,5.23,5.02,7.43,6.41,2.11,8.23,4.04,1.45,3.12
GCTGCTCGGTCAACTGATGGTCAGCTAAAGCTCG,0.634,-0.00578,-0.981,-0.237,-0.156,-0.105,-0.492,0.225,-0.934,2.87,2.15,2.42,3.21,-0.121,-0.0356,0.0227,-0.551,-0.439
GTACCAAGGTGAATAGGTCGTTGATGAGTAGGCG,1.99,2.78,0.41,0.294,1.84,0.719,-0.224,1.72,0.00144,1.94,1.89,2.73,1.44,0.0133,1.92,1.79,0.526,0.496
GCTTACGGGTCAAAGGTTATGGCATGAATAGAAT,5.17,5.79,1.49,1.1,3.11,6.13,0.477,8.41,1.41,4.56,3.46,6.98,5.3,2.31,9.82,3.79,0.408,1.51
CAAACTAGGTCACCGGAAGGTCATAGTCCGCATG,8.59,9.21,4.3,3.06,4.74,5.48,1.67,6.36,1.54,5.66,5.85,7.82,6.45,1.8,5.92,4.58,3.33,2.78
ATATGTAGGTTAAGGGTCATGCAGGTTGGTTCGC,7.69,7.88,4.88,2.56,5.05,5.37,2.16,6.47,2.37,3.73,3.89,5.07,3.84,1.76,6.52,3.5,1.93,3.81
TCTCGGAGGACACGAAAGGTCTGAGCTCGACATC,1.62,-0.101,-0.378,-0.264,0.204,-0.0379,-0.678,0.227,-0.321,1.7,1.21,0.667,1.47,0.831,0.137,1.53,0.392,-0.266
CGAACTAGGTCAGAGCAGGACAGTGAAGGATGAT,7.51,7.58,2.72,2.03,0.79,1.15,-0.0767,1.54,-0.158,2.94,1.84,2.48,3.25,0.613,1.11,4.2,0.0649,-0.21

Sequence,PBM binding z-score [1],PBM binding z-score [2],PBM binding z-score [3],PBM binding z-score [4],PBM binding z-score [5],PBM binding z-score [6],PBM binding z-score [7],PBM binding z-score [8],PBM binding z-score [9],PBM binding z-score [10],PBM binding z-score [11],PBM binding z-score [12],PBM binding z-score [13],PBM binding z-score [14],PBM binding z-score [15],PBM binding z-score [16],PBM binding z-score [17],PBM binding z-score [18]
ACTCGGAGGACAAAGGTGAGAGCTACGCCAGTGA,0.595,2.19,-0.781,-0.86,0.6,0.477,-0.385,1.24,-0.258,2.37,1.79,2.63,1.82,0.453,1.5,1.68,0.221,0.0446
TATACAGGGTCTAAGGCCAGAGTACGAATGTCGA,-0.0368,0.912,0.973,0.725,0.023,-0.0788,0.0324,-0.102,0.373,0.935,0.78,0.921,1.04,0.336,0.544,1.05,0.535,1.12
CGTCCAAGGTCAGAGAGGTCAGTGACTGCCGAGT,3.1,3.54,-0.0571,-1.2,5.16,6.06,11.3,5.75,2.55,5.28,5.15,6.31,6.93,3.54,5.25,4.26,2.58,5.42
TAGCCTAAGTCATGGGCCAGTATACCACGCGAAC,-0.872,-0.144,-0.174,-0.856,-0.397,-0.259,-0.135,0.041,-0.286,0.0943,0.0501,0.0528,0.13,-0.416,0.289,-0.0695,-0.257,-0.135
CCTACTGGGCCAATGTCATTGATCAGTCAAAGCA,3.94,2.99,-0.0732,-0.746,-0.246,-0.427,-0.747,-0.51,-1.11,0.363,0.109,0.114,0.0827,-0.907,-0.139,-0.112,-0.837,-0.862
CCTACTGGGCAAAAAAGGTCATTGATGCCGATAA,0.468,1.62,-0.0172,-0.686,2.27,4.27,1.28,4.86,0.909,3.81,4.17,4.03,4.11,0.33,4.81,3.57,0.0156,2.05
ATATGTAGGTTACCGGGTCATTCAGTTTGCGCAT,8.02,8.28,6.4,4.2,3.3,4.35,9.95,4.52,0.996,2.76,3.18,3.85,2.52,1.45,4.15,3.37,2.38,4.17
CAAACTAGGCCAAGGTCAAAGTCGGTTTGTGCCA,6.88,6.61,0.98,0.266,1.87,4.28,1.2,3.97,0.776,4.07,3.85,4.2,4.17,2.06,3.91,3.77,2.36,3.23
ACTCGGAGGACAGAGGTCAGAGCTACGCCAGTGA,0.205,2.43,-0.153,-0.704,1.89,3.17,0.328,3.9,0.568,3.57,3.82,4.6,4.17,0.707,4.17,3.03,0.579,1.19
CAAACTAGGTCAAGGTCAAAGTAGGTTTGTGCCA,8.75,8.96,4.01,3.69,5.67,5.46,2.97,5.43,2.61,5.31,5.18,6.25,6.86,3.11,6.11,4.6,3.96,4.8
CGTCCAAGGTCAGCAGGTCAGAGAAAGCGACGTG,3.52,3.72,0.0227,-0.591,6.44,4.02,0.651,5.74,2.67,5.39,4.32,6.59,6.67,2.55,5.72,3.92,2.42,1.83
TAGCCTAGGTCATTGGACCAGTATAGTACGCATC,1.74,3.17,0.686,-0.0362,1.31,1.66,-0.324,2.35,-0.143,3.65,2.73,3.97,4.37,1.43,3.1,2.85,0.854,1.54
CCTAGTTGGTCAAGGTCTCACACGCTATAGGTAC,1.7,1.75,-0.0151,0.765,1.47,0.365,0.749,0.511,1.56,1.48,1.32,0.677,1.21,1.08,0.272,0.956,1.03,0.887
CAAACTAGGTCACGAGGTCAAAGTCCGCTTCCCG,8.56,9.04,2.5,3.48,3.45,6.15,3.42,6.91,1.34,5.48,5.59,7.56,6.9,3.1,7.59,4.76,4.67,4.9
CCTACTGGGCCAAGCTCATTGATCAGTCAAAGCA,4.44,2.91,-0.901,-1.44,-0.727,-0.626,-0.809,-0.399,-1.2,-0.112,-0.235,-0.314,-0.109,-0.384,-0.732,-0.704,-0.701,-0.851
